Some test systems named below: HCT-15 colon; SNB-19 CNS; U251 CNS; PC-3 prostate; SK-MEL-5 melanoma; UACC-62 melanoma; LOX IMVI melanoma; SK-MEL-28 melanoma; SK-MEL-2 melanoma; EKVX NSCLC; SN12C renal; UO-31 renal; TK-10 renal; ACHN renal; CAKI-1 renal; A498 renal; CCRF-CEM leukemia; MOLT-4 leukemia; SNB-75 CNS.
Common to all, as to assay: NCI-60 one-dose screen, 48 h (100 = growth as untreated, 0 = no growth, -100 = all killed)
Holding throughout (details): 10 µM unless noted

This is part of a sample that, as a whole, favours compounds with a hit. Of some 83,000 tested, about 20% had one in any assay.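 Testing used 96-well plates and a 48-hour single-concentration exposure. Example: -40 means 40% of the starting cells died.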 Values without a mark were called inactive. The source made the active and inactive calls. Rule for the calls: active = growth percent below 10; inactive = the rest.

As to `C[C@@H](CO)[C@@H]1CC[C@]2(C(=O)N3CCN(C)CC3)CC[C@]3(C)[C@H](CC[C@@H]4[C@@]5(C)CC[C@H](O)C(C)(C)[C@@H]5CC[C@]43C)[C@@H]12`, the growth in the test with HCT-15 colon is 44.3%; with SNB-19 CNS, 68.7%; with U251 CNS, 24.1%; in the test with PC-3 prostate, 64.1%; with SK-MEL-5 melanoma it was 82.9%; with UACC-62 melanoma, 78.3%. Also, the growth was 38.7% in the test with LOX IMVI melanoma; 106% in the test on SK-MEL-28 melanoma; 90.1% in the test on SK-MEL-2 melanoma; 88.4% in the test on EKVX NSCLC; 71.9% in the test with SN12C renal; 64.7% with UO-31 renal. Moreover, the growth is 113% in the test with TK-10 renal; 89.6% with ACHN renal; 78.2% in the test on CAKI-1 renal; 89% in the test on A498 renal; -5.45% (active) with CCRF-CEM leukemia; 39.2% with MOLT-4 leukemia.
On to `CCOC(=O)C1CCN(c2ccc(N3C[C@@H](CNCc4ccc(C(=N)N)cc4)OC3=O)cc2)CC1`, for which the growth was 102% in the test with HCT-15 colon; 98.9% in the test on SNB-19 CNS; 104% in the test with U251 CNS; 94.4% in the test on PC-3 prostate; 103% in the test on SK-MEL-5 melanoma; 97.3% in the test on UACC-62 melanoma. Also, the growth in the test with LOX IMVI melanoma was 96.4%; in the test with SK-MEL-28 melanoma it was 105%; in the test with SK-MEL-2 melanoma, 112%; with EKVX NSCLC, 99.4%; in the test with SN12C renal, 97.6%; in the test with UO-31 renal it was 77.8%. The growth in the test on TK-10 renal was 97.5%; in the test with ACHN renal, 102%; with CAKI-1 renal, 89.4%; in the test on A498 renal, 108%; with CCRF-CEM leukemia, 98.5%; in the test on MOLT-4 leukemia, 101%.
For the molecule `CNC(=O)c1c(NC(=O)c2ccc(C(C)(C)C)cc2)sc2c(CN(C)C)c(O)ccc12`, the growth with HCT-15 colon was -77.3% (active); with SNB-75 CNS, 94.9%; with SNB-19 CNS it was 0.882% (active); in the test on U251 CNS, -29.9% (active); in the test on PC-3 prostate, -23.3% (active); in the test with SK-MEL-5 melanoma it was -29.5% (active). Also, the growth in the test on UACC-62 melanoma is -85.9% (active); with LOX IMVI melanoma, -88.5% (active); in the test with SK-MEL-28 melanoma, -89.1% (active); in the test on SK-MEL-2 melanoma it was -53% (active); in the test on EKVX NSCLC, 63.3%; in the test with UO-31 renal it was -78.5% (active). Moreover, the growth in the test with TK-10 renal is 87.5%; in the test on ACHN renal, -22.3% (active); in the test on CAKI-1 renal it was -13.1% (active); in the test on A498 renal, 53.1%; in the test on CCRF-CEM leukemia, -7.61% (active); in the test with MOLT-4 leukemia, -35.5% (active).
As for `c1ccc(CNc2ccc3nc(CCC4CCCCC4)[nH]c3c2)cc1`, the growth in the test on HCT-15 colon is 26.8%; in the test on SNB-75 CNS, 84.9%; with SNB-19 CNS it was 80.4%; with U251 CNS, 63.6%; in the test on PC-3 prostate, 62.5%; in the test on UACC-62 melanoma it was 59.6%. Further, the growth was 79.4% in the test with LOX IMVI melanoma; 80% in the test on SK-MEL-28 melanoma; 82.8% in the test on SK-MEL-2 melanoma; 75.7% with EKVX NSCLC; 37.5% in the test on UO-31 renal; 84.2% in the test with TK-10 renal. Besides, the growth with ACHN renal is 87%; in the test on CAKI-1 renal, 66.7%; in the test on A498 renal it was 42.7%; in the test with CCRF-CEM leukemia, 59.2%; with MOLT-4 leukemia, 51.2%.
Consider `COc1ccc(C(c2cc(OC)c(OC)c(OC)c2)N2CCCC2)cc1` (centres undefined), for which the growth in the test on HCT-15 colon is 52.7%; with SNB-75 CNS it was 84.1%; in the test on SNB-19 CNS, 90.5%; in the test on U251 CNS, 77.8%; in the test on PC-3 prostate, 63.9%; in the test with SK-MEL-5 melanoma, 65.2%. Besides, the growth was 57.4% in the test on UACC-62 melanoma; 73% in the test on LOX IMVI melanoma; 80.1% with SK-MEL-28 melanoma; 55.7% in the test on SK-MEL-2 melanoma; 87.8% in the test on EKVX NSCLC; 108% in the test with SN12C renal. The growth in the test on UO-31 renal was 75.1%; with TK-10 renal, 88.3%; in the test with ACHN renal, 103%; in the test with CAKI-1 renal, 77.5%; in the test on A498 renal it was 31.2%; in the test with CCRF-CEM leukemia, 71.2%. In addition, the growth in the test on MOLT-4 leukemia is 78.1%.
As for `COc1ccccc1-n1c(-c2cc(O)ccc2C)cn2c3c(=O)[nH]c(=O)n(C)c3nc12`, the growth with HCT-15 colon was 85.8%; with SNB-75 CNS, -32% (active); with SNB-19 CNS, 82.1%; with U251 CNS, 83.8%; in the test with PC-3 prostate, 67.1%; in the test with SK-MEL-5 melanoma, 77.3%. The growth in the test on UACC-62 melanoma was 77.8%; with LOX IMVI melanoma, 38.9%; in the test with SK-MEL-28 melanoma, 96.9%; with SK-MEL-2 melanoma, 89.7%; in the test with EKVX NSCLC, 87.4%; in the test with SN12C renal, 41.6%. Moreover, the growth in the test on UO-31 renal is 36.4%; in the test with TK-10 renal, 99.2%; in the test with ACHN renal it was 27.1%; with CAKI-1 renal it was 39.8%; in the test on A498 renal, 106%; in the test with CCRF-CEM leukemia, 114%. The growth in the test on MOLT-4 leukemia was 71.5%.
Take `CCN(CC)c1ccc(N2C(=O)/C(=C/c3cccs3)SC2=S)cc1`: the growth is 102% in the test with HCT-15 colon; 93.9% in the test with SNB-75 CNS; 94.6% in the test with SNB-19 CNS; 89.1% in the test on U251 CNS; 64.1% in the test on PC-3 prostate; 93.8% in the test with SK-MEL-5 melanoma. For the same molecule, the growth in the test with UACC-62 melanoma was 80.8%; with LOX IMVI melanoma, 88.8%; with SK-MEL-28 melanoma, 97.6%; in the test on SK-MEL-2 melanoma, 110%; in the test on EKVX NSCLC, 92.2%; in the test on SN12C renal, 91.5%. Further, the growth in the test with UO-31 renal was 73.3%; with TK-10 renal, 92.9%; in the test on ACHN renal it was 94.3%; in the test with CAKI-1 renal it was 89.7%; in the test on A498 renal, 71.1%; in the test with CCRF-CEM leukemia, 83%. In the test on MOLT-4 leukemia, the growth is 97.9%.
Regarding `N#Cc1c(N2CCOCC2)nc(=S)[nH]c1-c1ccccc1`, the growth in the test on HCT-15 colon was 86.6%; in the test with SNB-19 CNS, 84.8%; in the test with U251 CNS, 78.5%; in the test on PC-3 prostate, 47%; in the test with SK-MEL-5 melanoma it was 63%; in the test on UACC-62 melanoma it was 43.6%. Also, the growth was 80% with LOX IMVI melanoma; 79.6% with SK-MEL-28 melanoma; 41.8% in the test on SK-MEL-2 melanoma; 56.8% in the test with EKVX NSCLC; 73.7% in the test with SN12C renal; 76.9% in the test on UO-31 renal. Besides, the growth in the test on TK-10 renal was 57.6%; in the test on ACHN renal, 73.9%; with CAKI-1 renal, 61.4%; with A498 renal, 13.7%; with CCRF-CEM leukemia it was 62.3%.
Consider `Nc1c(C(=O)Nc2ccccn2)sc2nc3c(cc12)C(O)CCC3` (centres undefined), for which the growth in the test with HCT-15 colon was 23.1%; in the test on SNB-75 CNS it was 12.7%; with SNB-19 CNS, 20.9%; in the test on U251 CNS, 19%; in the test on PC-3 prostate, 16.3%; with SK-MEL-5 melanoma, 20.3%. The growth was 18.7% in the test on UACC-62 melanoma; 36.6% with LOX IMVI melanoma; 46.6% in the test on SK-MEL-28 melanoma; 43.8% in the test with SK-MEL-2 melanoma; 42.1% in the test on EKVX NSCLC; 44.3% in the test on SN12C renal. The growth in the test with UO-31 renal is 43.6%; in the test on TK-10 renal, 47.4%; in the test with ACHN renal it was 46.2%; in the test on CAKI-1 renal, 28.9%; with A498 renal it was 3.12% (active); in the test on CCRF-CEM leukemia it was 6.62% (active). Also, the growth in the test with MOLT-4 leukemia was 34%.

The values above are taken from PubChem BioAssay (NCI).
